A selection: hits, their analogues and other compounds. The true share with any hit is near 11%.
Vaccinia mCherry – qHTS for Stage-Specific Inhibitors of Vaccinia Orthopoxvirus: mCherry Reporter Primary qHTS; Vaccinia virus mCherry reporter infection, fluorescence; Potency, µM (doses to about 36.5 µM), inactives show top-dose activity change, negative = inhibition, usual class: inhibitors; 310,000 compounds, 0.63% hits; calls by dose curve; tested in A549 cells; note: % is set by controls: 0 for no effect and ±100 for the full control effect; nearly all actives have a fitted effect of over 35% in size
HCV inhibitor – qHTS Assay for Inhibitors of Hepatitis C Virus (HCV) | Huh7.5.1 HCVcc-Cre infection, luciferase reporter, 44 h | Potency, µM (doses to about 41.8 µM), for inactives: at the highest dose activity change, negative = inhibition, hits mostly inhibitors | 340,000 compounds, 3.4% hits; note: % is set by controls: 0 for no effect and ±100 for the full control effect
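Luciferase read-out (15 sec integration) after a 15 min room-temperature substrate step quantifies HCVcc-Cre infection. Cells, 1,000 per well, had compound added 4 h post-plating, then virus at ~0.5 moi, and were cultured 44 h.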
NS1 function inh – qHTS Assay for Inhibitors of Influenza NS1 Protein Function | Potency, µM (highest dose often 46.1 µM), for the others: top-dose activity, positive = more growth | 270,000 compounds, 0.4% hits | AID 2326, 2010; calls by dose curve; note: actives are rising curves; nearly all actives have a fitted effect of over 50% in size
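Growth recovery, yeast-based: influenza A NS1 expressed in S. cerevisiae causes slow growth, and suppressors are detected by OD600. The parent strain without NS1 is used as positive control.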
Vaccinia Venus – qHTS for Stage-Specific Inhibitors of Vaccinia Orthopoxvirus: Venus Reporter Primary qHTS. 330,000 compounds, 0.46% hits. Potency, µM (doses to about 36.5 µM), for the others: at the highest dose activity change, negative = inhibition, usual class: inhibitors. Vaccinia virus Venus reporter expression, fluorescence; calls by dose curve; tested in A549 cells; note: % is set by controls: 0 for no effect and ±100 for the full control effect; nearly all actives have a fitted effect of over 30% in size
Pf growth 96h – Primary qHTS for delayed death inhibitors of the malarial parasite plastid, 96 hour incubation; P. falciparum luciferase reporter growth, 96 h; Potency, µM (doses to about 28.7 µM), without a hit: at the top dose activity change, negative = inhibition, usual class: inhibitors; 320,000 compounds, 6.9% hits; AID 504834, 2011; note: % is set by controls: 0 for no effect and ±100 for the full control effect
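P. falciparum expressing integrated firefly luciferase, in erythrocytes at 2% hematocrit, 0.05% parasitemia, incubated with compounds 96 h at 37 C, 5% CO2. Growth inhibition read as loss of luminescence; two-generation exposure targets delayed-death apicoplast inhibitors.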
Pf growth 48h – Primary qHTS for delayed death inhibitors of the malarial parasite plastid, 48 hour incubation; Potency, µM (series often up to 28.7 µM), for inactives: at the top dose activity change, negative = inhibition, hits mostly inhibitors; 310,000 compounds, 5.9% hits; P. falciparum luciferase growth in erythrocytes, 48 h; note: % is set by controls: 0 for no effect and ±100 for the full control effect
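Here the parasites carry a stable luciferase gene and grow inside erythrocytes in Albumax-based RPMI medium with compound for one erythrocytic cycle. Activity is scored as loss of luminescent signal.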
Starred values were filed as active, the others as inactive; i = inactive; ? = inconclusive; . = no result shown; [ ] = dose if it differs, or a comment. Unless noted, calls come from the whole dose curve; as a rule, active = well fitted inhibition curve with a large enough effect; inconclusive = small, poorly fitted or top-dose-only effect, or another doubt; inactive = no such curve, though single readings can be large or run the other way. Potency is the fitted concentration of half-maximal effect.

SMILES	Vaccinia mCherry	HCV inhibitor	NS1 function inh	Vaccinia Venus	Pf growth 96h	Pf growth 48h
Cc1ccc(C(=O)NC(=S)NNC(=O)c2ccccc2)cc1	.	-2.0%	-152.3%	.	?	21.8%
O=c1cc(NCc2ccco2)[nH]c(=O)n1-c1ccc(Br)cc1	i	5.9%	11.9%	-6.4%	9.28µM*	-7.0%
COc1ccc(O)c(-c2cc(-c3ccccc3Cl)[nH]n2)c1	.	?	-137.1%	.	-12.5%	?
CC(=O)NC(Cc1cccc(C)c1)C(=O)NC1CCN(C(=O)c2ccc([N+](=O)[O-])cc2)CC1 (stereo not given)	i	19.2%	9.4%	4.4%	?	26.5%
CCN(CC)CCCN1C=C2C(=O)C(C)(OC(=O)C3CCCC3)C(=O)C=C2C=C1c1ccsc1 (stereo not given)	-13.4%	3.1%	6.8%	2.9%	?	10.4µM*
CC[C@]12c3[nH]c4ccc(Cl)cc4c3CCN1C(=O)[C@@H](CC(=O)NCCC1=CCCCC1)C[C@@H]2C(=O)N1CCN(C(=O)c2ccco2)CC1	-6.4%	31.6µM*	.	-20.5%	.	.
CCCn1c2ccccc2c2cnn(CC(=O)NCc3ccccc3Cl)c(=O)c21	-5.2%	.	.	-1.5%	.	.
CC(C)COCC1CC2(CC(C)(c3csc(N)n3)OC2=O)C(=O)O1 (stereo not given)	-1.6%	10.4%	6.3%	1.5%	22.4%	-0.4%
C/C(=N\NC(=O)c1ccc(F)cc1)c1ccccn1	?	2.51µM*	-59.7%	?	27.9%	?
Cc1ccc(NC(=O)C(c2ccccc2)C2CCCC2)cc1 (stereo not given)	.	-5.2%	-11.4%	.	?	-26.2%
Cn1cc(CCNCc2cn[nH]c2-c2ccc(-c3ccccc3)cc2)cn1	-20.9%	-24.6%	5.0%	-13.1%	-20.3%	?
Cc1cccc(NC(=O)c2cccc(OC(=S)N3CCOCC3)c2)c1C	-10.7%	8.1%	4.6%	-11.2%	1.85µM*	2.5%
Cc1ccc2c(C)nc(Nc3nc(CSc4nc5ccccc5[nH]4)cc(=O)[nH]3)nc2c1	?	?	5.7%	-13.2%	?	10.4µM*
COc1ccccc1CCNC(=O)C(=O)NCC1OCCCN1S(=O)(=O)c1ccc(F)cc1C (stereo not given)	-9.7%	10µM*	-11.0%	15.7%	?	-27.8%
COc1cc(/C=C2\SC(=Nc3ccc(O)cc3)NC2=O)cc(OC)c1OC	-6.0%	3.98µM*	-2.2%	-10.0%	?	?
FC(F)Sc1nc(-c2ccccc2)c(-c2ccccc2)n1C(F)F	-1.9%	2.0%	-7.2%	6.8%	3.29µM*	-3.3%
CC(=O)CSc1nc2ccc(Nc3nc(N4CCOCC4)nc(N4CCOCC4)n3)cc2s1	.	31.6µM*	11.4%	.	6.57µM*	?
O=c1c2ccccc2ncn1Cc1cccc2ccccc12	.	15.7%	-0.4%	.	-1.0%	?
O=C(O)c1ccccc1Nc1ccccc1C(=O)O	.	1.3%	?	.	25.3%	-5.1%
CCOc1ccc2nc(SCC#N)c(C#N)cc2c1	.	-14.6%	1.7%	.	10.7%	91.6%
CC1=CC(C)(C)N2C(=O)C3(NCCc4c3[nH]c3ccccc43)c3cc(C)cc1c32 (stereo not given)	?	7.94µM*	-5.4%	-4.2%	?	?
CCCc1cc(=O)oc2cc(C)cc(OC(C)C(=O)NCC3CCC(C(=O)O)CC3)c12 (stereo not given)	40.4%	10.7%	4.1%	6.6%	?	0.0%
COc1ccc(/C=C/C(=O)c2ccc(OC)cc2OC)cc1	?	?	-7.8%	-9.7%	1.69µM*	3.01µM*
Cc1cc(C)cc(C(=O)Nc2ccc(N3CCCC3)cc2)c1	-11.3%	?	2.4%	-13.5%	12.9%	-16.6%
Cn1c(=O)c2c(nc(Sc3ncccn3)n2Cc2ccc(Cl)cc2)n(C)c1=O	-7.6%	25.1µM*	6.4%	-15.2%	?	.
SMILES	Vaccinia mCherry	HCV inhibitor	NS1 function inh	Vaccinia Venus	Pf growth 96h	Pf growth 48h
COc1ccc(OC)c(NC(=O)CN2C(=O)c3ccccc3Sc3ccc(C(=O)N4CCCC4)cc32)c1	-10.9%	.	.	-10.8%	.	.
COc1ccc(C(=O)NC(=S)N(C)C2CCCCC2)cc1Br	.	-16.1%	-21.3%	.	3.7µM*	?
C=CCOC(=O)C(C(=O)Cc1ccccc1)c1ccccc1 (stereo not given)	-4.4%	16.3%	.	-4.0%	.	.
Cc1ccc(S(=O)(=O)N2c3cc(C)ccc3OCC2C(C)(C)C)cc1 (stereo not given)	-18.7%	?	-36.3%	?	?	13.1µM*
C=CCn1c(COc2cccc(C)c2)nnc1SC(C)C(=O)NC1CC1 (stereo not given)	.	1.9%	.	.	13.1µM*	?
Cc1ccc(CNC(=O)[C@H](C)N2C(=O)N3CCc4c([nH]c5ccccc45)[C@@]3(C)C2=O)cc1	-2.2%	?	11.9%	-6.0%	-9.6%	?
Cc1ccc(NC(=O)c2ccc(Nc3c([N+](=O)[O-])cc([N+](=O)[O-])cc3[N+](=O)[O-])cc2)cc1	-23.2%	10µM*	22.8%	?	21.6%	5.22µM*
Cn1c(CNc2nc3ccccc3n2CCN2CCCCC2)nc2ccccc21	i	?	-3.5%	?	2.62µM*	11.7µM*
Cc1nnc(NC(=O)c2c(-c3ccccc3)noc2C)s1	.	7.0%	-8.4%	-13.6%	?	31.7%
CCc1ccccc1NC(=O)N1CCC(NC(=O)C(Cc2ccc(OC)c(OC)c2)NC(C)=O)CC1 (stereo not given)	.	16.0%	15.3%	.	11.7µM*	?
Cc1nnc(NCc2ccccc2)c2ccccc12	-9.5%	-17.0%	25.9%	-10.4%	-10.7%	1.0%
CCCSc1cc(N)cc([N+](=O)[O-])c1	-15.7%	-21.8%	.	-13.2%	?	10.2%
C=CCNC(=S)N1Cc2cc(Br)ccc2-n2nncc2C1	19.0%	.	.	-2.9%	.	.
O=C(C1CCCCC1)N1CCc2[nH]c3ccc(F)cc3c2C1	.	-9.3%	-3.4%	.	34.8%	-1.1%
COc1cc2c(=O)n(-c3ccc(C)cc3)c(=O)n(CC(=O)c3ccc4c(c3)OCO4)c2cc1OC	.	0.2%	-14.8%	-1.4%	38.0%	11.7µM*
COc1cc(OC)c2ccc(=O)oc2c1C(CC(=O)N1CCOCC1)c1ccc2c(c1)OCO2 (stereo not given)	-12.7%	-8.4%	-1.3%	-16.1%	?	-19.9%
Cc1ccc(NC(=S)NCc2ccc(F)cc2)cc1	i[7.34 µM]	5.5%	.	-6.7%[7.34 µM]	.	.
O=C(c1ccc(N2CCOCC2)c([N+](=O)[O-])c1)N1CCN(Cc2ccccc2)CC1	?	-11.6%	0.6%	-8.9%	?	?
Cn1c(=O)c2c(nc(SCC(=O)c3ccccc3F)n2C)n(C)c1=O	.	.	7.9%	.	1.85µM*	51.9%
CC(=O)c1cccc(NC(=O)CN2C(=O)COc3ccc(S(=O)(=O)N4CCOCC4)cc32)c1	.	?	-1.4%	.	11.7µM*	?
